Test results reported in PubChem BioAssay (Tox21).
Records with an inconclusive call do not appear. A call without a number means that no potency is given here. Active and inactive are the calls of the source. Calls come from the whole dose curve; as a rule, active = well fitted cell-killing curve with a large enough effect in the repeat runs; inconclusive = weak or mixed curves, or effect the other way; inactive = no such curve, though single readings can be large or run the other way.

Test: qHTS assay to identify small molecule antagonists of the thyroid receptor (TR) signaling pathway - cell viability counter screen (AID 743064); note: nearly all actives have a fitted effect of over 50% in size
Conditions: GH3.TRE-Luc viability, CellTiter-Fluor, 24 h; series mostly up to 70.3 µM
Source text: National Center for Advancing Translational Sciences [NCATS]
NIH Chemical Genomics Center [NCGC]
U.S. Environmental Protection Agency [EPA]
National Institutes of Environmental Health Sciences [NIEHS]
National Toxicology Program [NTP]
U.S. Food and Drug Administration [FDA]
Thyroid receptor (TR), a nuclear hormone receptor, plays an important role in development, proliferation, differentiation, metabolism, brain function, and cardiovascular system. […] To profile the Tox21 10K compound library in TR signaling, a cell-based GH3-TRE-Luc assay (GH3.TRE-Luc cell line, developed by the laboratory of Dr. Albertinka J. Murk, Wageningen University) was used to measure the inhibition of TR. GH3 (rat pituitary tumor) cells stably expressing a TR activity sensor consisting of two TR response elements and a luciferase reporter gene. The cytotoxicity of the Tox21 compound library against the GH3.TRE-Luc cell line was tested in parallel by measuring the cell viability using CellTiter-Fluor assay (Promega, Madison, WI) in the same wells.
Tox21 Assay Protocol Summary:
GH3.TRE-Luc cells were dispensed at 1500 cells/4 uL/well into 1536-well white solid bottom plates using a Multidrop Combi dispenser (Thermo Fisher Scientific Inc., Waltham, MA). After the assay plates were incubated at 37 C for 4 hours, 23 nL of library compound or DMSO controls was transferred to the assay plates by a pintool station (Kalypsys, San Diego, CA), followed by addition of 1 ul of T3 (1 nM, final concentration in the wells) to stimulate TR transactivation. The assay plates were incubated at 37 C for 23.5 h, and then 1 uL of CellTiter-Fluor reagent (Promega, Madision, WI) of measuring cytotoxicity was added to each well using a Bioraptr Flying Reagent Dispenser (FRD) workstation (Beckman Coulter, Indianapolis, IN, USA). The plates were incubated at 37C and 5% CO2 for additional 30 min, and fluorescence intensity was measured by a ViewLux plate reader (PerkinElmer, Shelton, CT).
Potency is the fitted concentration of half-maximal effect.

| Compound | Potency |
| --- | --- |
| NCCCN1CCN(CCCN)CC1 | inactive |
| CCOC(=O)C(Br)c1ccccc1 (stereo not given) | inactive |
| c1ccc(CN(CC2=NCCN2)c2ccccc2)cc1 | 26.6 µM (active) |
| CC(C)(C)C1CCCCC1=O (stereo not given) | inactive |
| CCCCCCCOC(=O)CCC | inactive |
| CC1(C)C(=O)N(Cl)C(=O)N1Br | inactive |
| NNS(=O)(=O)c1ccc(Oc2ccc(S(=O)(=O)NN)cc2)cc1 | inactive |
| Cc1ccc(C)c(N)c1 | inactive |
| O=c1[nH]cnc2c1ncn2[C@@H]1O[C@H](CO)[C@@H](O)[C@H]1O | inactive |
| O=C(O)c1cccc(Cl)c1Cl | inactive |
| CC/C=C\CCOC(=O)CCCCC | inactive |
| CC(=O)OC1C2(C)CCC(C2)C1(C)C (stereo not given) | inactive |
| COc1cc(Cl)ccc1Cl | inactive |
| NC(=O)Cc1cccc(C(=O)c2ccccc2)c1N | inactive |
| ClC(Cl)Cl | inactive |
| CC1=CC(=O)CC(C)(C)C1=O | inactive |
| NS(=O)(=O)c1cc(-c2nn[nH]n2)c(NCc2cccs2)cc1Cl | inactive |
| CC(C)C1=CC2=CC[C@@H]3[C@](C)(CCC[C@@]3(C)C(=O)O)[C@H]2CC1 | inactive |
| CCC/C=C/CO | inactive |
| CC(C)c1ccccc1 | inactive |

| Compound | Potency |
| --- | --- |
| CCC(=O)Nc1ccc(O)cc1 | inactive |
| O=C1CCN(c2ccccc2)N1 | inactive |
| Clc1cccc(-c2cc(Cl)cc(Cl)c2)c1 | inactive |
| CN1CCN(C2=Nc3cc(F)ccc3Cc3ccccc32)CC1 | 11.9 µM (active) |
| C1CCOC1 | inactive |
| Cc1c(-c2ccccc2)oc2c(C(=O)OCCN3CCCCC3)cccc2c1=O | inactive |
| CC(C)OC(C)C | inactive |
| CCCCC(=O)O[C@]1(C(=O)CO)[C@H](C)C[C@H]2[C@@H]3CCC4=CC(=O)C=C[C@]4(C)[C@@]3(F)[C@@H](O)C[C@@]21C | inactive |
| CCN(CC)CC1CCCCN1CC(=O)N1c2ccccc2C(=O)Nc2cccnc21 (stereo not given) | inactive |
| Cc1ccc(C(C)C)cc1O | inactive |
| CC(C)S | inactive |
| C=CCCCCCCCCO | inactive |
| CS(=O)(=O)c1ccc([C@@H](O)[C@@H](CF)NC(=O)C(Cl)Cl)cc1 | inactive |
| CC[C@H]1CC[C@H](NCc2cc3c(cc2OC)[C@H]2C[C@H]2C(=O)N3C)[C@H](c2ccccc2)N1 | 24.3 µM (active) |
| C=Cc1ccccc1 | inactive |
| NC(Cc1ccc(F)cc1)C(=O)O (stereo not given) | 2.64 µM (active) |
| O=CCCc1ccccc1 | inactive |
| CCOc1ccc(NC(N)=O)cc1 | inactive |
| CN(CCCN1c2ccccc2CCc2ccccc21)CC(=O)c1ccc(Cl)cc1 | 11.9 µM (active) |
| CCN(O)CC | inactive |
